# Whole data set: some 39,000 sequences, median “fluorescence intensity (a.u.)” near 4,300, cut for the highest 2% near 39,000. The full list was thinned out, with the highest values kept by preference.
# Biological target: T1, OsSMF1 (Oryza sativa, UniProt Q6ZLB0 1-436)
# T1 sequence: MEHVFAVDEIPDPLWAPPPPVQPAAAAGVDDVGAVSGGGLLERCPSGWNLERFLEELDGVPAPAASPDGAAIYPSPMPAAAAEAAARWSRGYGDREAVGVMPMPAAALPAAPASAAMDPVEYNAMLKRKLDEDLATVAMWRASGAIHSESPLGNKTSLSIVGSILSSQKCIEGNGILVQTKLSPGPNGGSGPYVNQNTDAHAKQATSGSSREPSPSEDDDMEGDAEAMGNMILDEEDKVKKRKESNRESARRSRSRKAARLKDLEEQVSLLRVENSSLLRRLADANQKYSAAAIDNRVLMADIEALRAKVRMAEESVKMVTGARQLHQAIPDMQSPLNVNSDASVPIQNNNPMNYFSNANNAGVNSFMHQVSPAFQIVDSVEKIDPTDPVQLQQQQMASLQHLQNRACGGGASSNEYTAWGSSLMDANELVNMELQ
# Assay: protein-binding microarray (RPBM); PBS, 2% BSA, 51.3 ng/ul salmon testes DNA, 50 uM zinc acetate, 200 nM TF, 25 C, 1 h; high values mean tight binding
# Settings: protein: recombinant; tags: N-terminal polyhistidine and DsRed monomer fusion (pET32a); chain copies: 2; label: CyDye5-dUTP incorporated in the synthesized complementary strand; 3' TTTTT single-stranded linker to array surface; dsDNA, one strand shown
# Method in brief: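 Binding signal here means per-feature fluorescence intensity in arbitrary units. The values were read on an Axon 4000B scanner after a custom Agilent array, double-stranded by primer extension with Cy5-dUTP, was incubated with 200 nM protein at 25 °C for 1 h in PBS with 2% BSA, salmon testes DNA and 50 µM zinc acetate, then washed. The proteins were transcription factors with an N-terminal polyhistidine tag and DsRed, expressed in E. coli BL21-CodonPlus and purified on Ni–NTA.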
row,Sequence,binding signal
1,TTTCAACAGATATTTTATTGTGACGTTGCAATTACTAAAACGGAGTCACCTAGTGCAG,4950 fluorescence intensity (a.u.)
2,CGCTGTGTATATATGTGCAGGTCCATCCATGAGAGGTTGACGGAGTCACCTAGTGCAG,34900 fluorescence intensity (a.u.)
3,TGGTACAAGGATTTGTCCTGTCAACATGGCAATCCTCTGCCGGAGTCACCTAGTGCAG,3360 fluorescence intensity (a.u.)
4,CCGAGGCCCAATAAATTATGGGGTTGGCTCCAATAAATTACGGAGTCACCTAGTGCAG,3940 fluorescence intensity (a.u.)
5,TGCTATGCATACGACTCAGCTGTCCGACTCATGTATGAATCGGAGTCACCTAGTGCAG,3720 fluorescence intensity (a.u.)
6,CCCTCGCCGCCACGGCGAACCCCTCGCCGCCGCCACCGCCCGGAGTCACCTAGTGCAG,3570 fluorescence intensity (a.u.)
7,AAACTAGCCACGTTGGCGCCACGTCAGCCAAAACCGCCTTCGGAGTCACCTAGTGCAG,33700 fluorescence intensity (a.u.)
8,TTCACAACACTTGCATGAACTCAGGTGTCAATGGTAAGGTCGGAGTCACCTAGTGCAG,3560 fluorescence intensity (a.u.)
9,TAGAGAAAGCAAAGCACATACATAGGCTAATTCTCCTTTACGGAGTCACCTAGTGCAG,39200 fluorescence intensity (a.u.)
10,GGTCGACCCACCGTCTGCCACGTCAGCTTGCTGCCCACCACGGAGTCACCTAGTGCAG,48400 fluorescence intensity (a.u.)
11,GCACATCGCGCTCGCCGAAGCAGAACCACGCGGCCACCGGCGGAGTCACCTAGTGCAG,3240 fluorescence intensity (a.u.)
12,TTCTGTAACTTTTCCAACTCACCTTCCTCGCTTCCCACGCCGGAGTCACCTAGTGCAG,4820 fluorescence intensity (a.u.)
13,TGCCAATGTTCCAATTGGTGTTGTCATCTTTGGGTTACCACGGAGTCACCTAGTGCAG,14100 fluorescence intensity (a.u.)
14,CCTAAAATACATGACCAGCCCACACAGGACTTAACCCACACGGAGTCACCTAGTGCAG,3230 fluorescence intensity (a.u.)
15,CGCGTCCGCAGTGTCCCACTCCCGCCACTCCTTCCACCCCCGGAGTCACCTAGTGCAG,3780 fluorescence intensity (a.u.)
16,ATTGAAAAGTTTGGTTCAAATTAAAATTTTAGTAACAAAACGGAGTCACCTAGTGCAG,24300 fluorescence intensity (a.u.)
17,AAAAGCCCACCACCACCCAACCCGCCCAACGCCACGTCACCGGAGTCACCTAGTGCAG,24800 fluorescence intensity (a.u.)
18,GTCCCTCCGCCGGCATCAGCTCAACGCCGCCGTCCTCCTCCGGAGTCACCTAGTGCAG,3370 fluorescence intensity (a.u.)
19,TTTGGTTTCCGGCCAAACATTGCCACGCCTAACTTAAGGCCGGAGTCACCTAGTGCAG,5170 fluorescence intensity (a.u.)
20,CCTTTCCGATTACGTGTTGGACCTTGACCCTAGGCCATATCGGAGTCACCTAGTGCAG,49700 fluorescence intensity (a.u.)
21,TGTATTTTCTGACGTTGGTAGCACGGTAGCACCCGATATTCGGAGTCACCTAGTGCAG,4250 fluorescence intensity (a.u.)

row,Sequence,binding signal
1,GGCATAATAGGCCAGCCGTGTAGGCAGAGACACCAGTCGGCGGAGTCACCTAGTGCAG,4530 fluorescence intensity (a.u.)
2,AAACATCAATTGTATTATCCTTGAAAAGAAGGCACATCACCGGAGTCACCTAGTGCAG,44800 fluorescence intensity (a.u.)
3,AATAACCACGTATATATAACTTCTAACCCTAGTTAACAACCGGAGTCACCTAGTGCAG,3310 fluorescence intensity (a.u.)
4,CCATCCACCATTCACTTTCCCACCTACCTCCACTATTTATCGGAGTCACCTAGTGCAG,3430 fluorescence intensity (a.u.)
5,TTACTGGTGATATTTATTTTGACAAGTGCTTTTATTTGTACGGAGTCACCTAGTGCAG,3930 fluorescence intensity (a.u.)
6,TCCCTGCGAAATTGTACACATCAACACAACATAAGGTCGACGGAGTCACCTAGTGCAG,3700 fluorescence intensity (a.u.)
7,AACATGAAAGCTCAAGAGCTCGTGCTGACGGCTGAGAATCCGGAGTCACCTAGTGCAG,3150 fluorescence intensity (a.u.)
8,ATTCCAATTCCAGCTCAATGCTGCACGGAATCTCCTCTTCCGGAGTCACCTAGTGCAG,4140 fluorescence intensity (a.u.)
9,TTAGTTCACCCATCTTGCCAATGCTGTCATCGCCACAGCTCGGAGTCACCTAGTGCAG,3310 fluorescence intensity (a.u.)
10,CAGTGCTAGGGAAGCGACCAATGATGGATAGTGGGAGGCACGGAGTCACCTAGTGCAG,45600 fluorescence intensity (a.u.)
11,TACTTTATTTTGATTTTCGTGGGAGGTGACGTGGGCGCTTCGGAGTCACCTAGTGCAG,19300 fluorescence intensity (a.u.)
12,CGACTCAAAGATAAATGATATGTCATCGGCACCTAGCCGACGGAGTCACCTAGTGCAG,4200 fluorescence intensity (a.u.)
13,CGTGCCGACGCGTGCCTCGCCAACGTGTCGCAACGCCTCACGGAGTCACCTAGTGCAG,8980 fluorescence intensity (a.u.)
14,GAGATGGGAGGAGAGCTAGCTAGCCGCCGAGGCTGAGCTCCGGAGTCACCTAGTGCAG,40600 fluorescence intensity (a.u.)
15,AACTCCTCGCCACCACGCCGCTTTATTCTCTAAGAACCCCCGGAGTCACCTAGTGCAG,40700 fluorescence intensity (a.u.)
16,ACCCACACACCCACACCCACACGTCAAAGACCCACGGTTTCGGAGTCACCTAGTGCAG,3160 fluorescence intensity (a.u.)
17,GCCATCCAACTATTTTCATGGATCAACATCATAGTAGTATCGGAGTCACCTAGTGCAG,3140 fluorescence intensity (a.u.)
18,GATGGGCTTGTGCTGACATCATCTATACGTGCTTTGCTCCCGGAGTCACCTAGTGCAG,14500 fluorescence intensity (a.u.)
19,CCTCTGGCATCCATTATTGAGTTTATTAATCCTCCATCCTCGGAGTCACCTAGTGCAG,26300 fluorescence intensity (a.u.)
20,AGGTTCGCAGTTCCACGCATCCCACCATCACCACACCACGCGGAGTCACCTAGTGCAG,5160 fluorescence intensity (a.u.)
21,GTATTGAGAATTGTATGACTAATCAATGTTGCCTTACTTACGGAGTCACCTAGTGCAG,5200 fluorescence intensity (a.u.)

# Source: publication PMC7819943, “Rice protein-binding microarrays: a tool to detect cis-acting elements near promoter regions in rice”
